Reference: PubChem BioAssay (NCATS)
Results filed as inconclusive are left out. The source made the active and inactive calls. Calls follow the shape of the dose curve; as a rule, active = well fitted curve in the direction sought with a large enough effect; inconclusive = small, poorly fitted or top-dose-only effect, or another doubt; inactive = no such curve, though single readings can be large; an effect the other way counts as inactive or inconclusive.

Tests used:
[1] = test system: HEK293; experiment: Cytotoxic Profiling of Annotated Libraries Using Quantitative High-Throughput Screening (AID 1296008); conditions: Five cell lines viability, CellTiter-Glo ATP luminescence, 48-72 h; max response: active compounds read low; also: nearly all actives have a fitted effect of over 60% in size; also: potency is read from the fitted curve at half-maximal effect; as to max response: % is scaled to controls: 0 for no effect and ±100 for the full control effect
Outline: (§1)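 Cytotoxicity was measured as CellTiter-Glo ATP luminescence, read after 10 min at room temperature. Compound treatment of the cells lasted 48 or 72 hr at 37 degrees Celsius in a qHTS format.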

[2] = test system: HaCat; experiment: as above; conditions: Five cell lines viability, CellTiter-Glo ATP luminescence, 48-72 h; max response: active compounds read low
Outline: as §1

[3] = test system: KB-3-1; experiment: as above; conditions: Five cell lines viability, CellTiter-Glo ATP luminescence, 48-72 h; max response: active compounds read low
Outline: as §1

[4] = test system: NIH3T3; experiment: as above; conditions: Five cell lines viability, CellTiter-Glo ATP luminescence, 48-72 h; max response: active compounds read low
Outline: as §1

[5] = test system: HACAT; experiment: qHTS assay to identify novel small-molecules to repurpose for Merkel cell carcinoma treatment (AID 1296009); conditions: MCC and control cell lines, CellTiter-Glo viability, 72 h; series mostly up to 44.8 µM; also: nearly all actives have a fitted effect of over 60% in size
Outline: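 After compound transfer in DMSO, plates were kept 72 hr at 37 degree celsius. Luminescent ATP signal from CellTiter-Glo served as viability measure, normalized against DMSO and no-cell controls.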

[6] = test system: C33A; experiment: Primary qHTS to identify gynecologic anti-cancer compounds using libraries of approved drugs and bioactive compounds (AID 1345084); conditions: Gynecologic cancer cell panel viability, ATPlite luminescence, 48 h; series mostly up to 57.5 µM; also: % is scaled to controls: 0 for no effect and ±100 for the full control effect; nearly all actives have a fitted effect of over 55% in size
Outline: (§2)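 Measured: luminescence after ATPlite addition (15 min, RT). Exposure: 48 h, 37 C, 5% CO2.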

[7] = test system: CASKI; experiment: as above; conditions: Gynecologic cancer cell panel viability, ATPlite luminescence, 48 h; series mostly up to 57.5 µM
Outline: as §2

[8] = test system: Es-2; experiment: as above; conditions: Gynecologic cancer cell panel viability, ATPlite luminescence, 48 h; series mostly up to 57.5 µM
Outline: as §2

[9] = test system: HeLa; experiment: as above; conditions: Gynecologic cancer cell panel viability, ATPlite luminescence, 48 h; series mostly up to 57.5 µM
Outline: as §2

[10] = test system: Hek293T; experiment: as above; conditions: Gynecologic cancer cell panel viability, ATPlite luminescence, 48 h, control line for the selectivity index; series mostly up to 57.5 µM
Outline: as §2

[11] = test system: JEG-3; experiment: as above; conditions: Gynecologic cancer cell panel viability, ATPlite luminescence, 48 h; series mostly up to 57.5 µM
Outline: as §2

[12] = test system: CAOV3; experiment: as above; conditions: Gynecologic cancer cell panel viability, ATPlite luminescence, 48 h; series mostly up to 57.5 µM
Outline: as §2

O=C(Nc1c(-c2cccs2)nc2ccccn12)c1ccc(Cl)cc1
inactive: max response [1] -117% | outcome [2] | outcome [3] | max response [4] -0.375% | Potency [5] | Potency [6] | Potency [7] | Potency [8] | Potency [9] | Potency [10] | Potency [11]

COC(=O)C1=CO[C@@H](O[C@@H]2O[C@H](CO)[C@@H](O)[C@H](O)[C@H]2O)C2C1C(=O)C[C@H]2C (some centres undefined)
inactive: max response [1] -7.74% | outcome [2] | outcome [3] | max response [4] 2.63% | Potency [5] | Potency [6] | Potency [7] | Potency [8] | Potency [9] | Potency [10] | Potency [11]

CN1C2CCC1CC(OC(=O)[C@H](CO)c1ccccc1)C2 (some centres undefined)
inactive: max response [1] -10.6% | outcome [2] | max response [3] -9.98% | max response [4] -25.3% | Potency [5] | Potency [6] | Potency [12] | Potency [7] | Potency [10] | Potency [11]

Cc1cc(NC(=O)Nc2ccc(F)c(F)c2)n(-c2ccccc2)n1
inactive: max response [1] -2.17% | outcome [2] | max response [3] 4.72% | max response [4] -11% | Potency [5] | Potency [6] | Potency [7] | Potency [8] | Potency [9] | Potency [10] | Potency [11]

N#Cc1cc(F)cc(-c2nc(-c3ccccn3)no2)c1
inactive: max response [1] -8.23% | outcome [2] | max response [3] -6.38% | max response [4] -10.9% | Potency [5] | Potency [6] | Potency [7] | Potency [10]

C[C@@H]1CC[C@]2(C(=O)O[C@@H]3O[C@H](CO)[C@@H](O)[C@H](O)[C@H]3O)CC[C@]3(C)C(=CCC4[C@@]5(C)C[C@@H](O)[C@H](O)[C@](C)(C(=O)O)C5CC[C@]43C)[C@@H]2[C@]1(C)O (some centres undefined)
inactive: max response [1] 2.11% | outcome [2] | max response [3] 5.29% | max response [4] 0.619% | Potency [5] | Potency [6] | Potency [7] | Potency [8] | Potency [9] | Potency [10] | Potency [11]

C=CC(C)(C)c1[nH]c2cc3c(cc2c1CC1NC(=O)C2=CCCN2C1=O)C=CC(C)(C)O3 (centres undefined)
inactive: max response [1] -27.4% | outcome [2] | outcome [3] | max response [4] -5.01% | Potency [5] | Potency [6] | Potency [12] | Potency [7] | Potency [9] | Potency [10] | Potency [11]

C=C(C(=O)OC)C1C(O)CC2(C)C(O)CCC(=O)C2C1O (centres undefined)
inactive: max response [1] -7.45% | outcome [2] | max response [3] 2.14% | max response [4] 3.84% | Potency [5] | Potency [6] | Potency [12] | Potency [7] | Potency [10] | Potency [11]

COc1cc2c(c(OC)c1CC=C(C)C)C[C@H](c1ccc(O)cc1O)CO2
inactive: max response [1] 0.883% | outcome [2] | outcome [3] | max response [4] 0.487% | Potency [5] | Potency [6] | Potency [7] | Potency [8] | Potency [9] | Potency [10] | Potency [11]

Cc1noc(=O)c2ccc(NC(=O)C(O)(CC(C)(C)c3cccc4c3OCC4)C(F)(F)F)cc12 (centres undefined)
inactive: max response [1] -10.8% | outcome [2] | outcome [3] | max response [4] -1.29% | Potency [5] | Potency [6] | Potency [7] | Potency [8] | Potency [9] | Potency [10] | Potency [11]

CS(=O)(=O)c1ccc(-c2nnc(/C=C/c3nnc(-c4ccc(C#N)cc4)o3)n2-c2ccccc2Cl)nc1
inactive: outcome [2] | max response [3] 2.94% | max response [4] -6.1% | Potency [5] | Potency [6] | Potency [12] | Potency [7] | Potency [8] | Potency [9] | Potency [11]
active: Potency [1] 11.6 µM

O=C(O)CCCCCC[C@H]1C(=O)NC(=O)N1CC[C@@H](O)C1CCCCC1
inactive: max response [1] -1.93% | outcome [2] | outcome [3] | max response [4] -5.35% | Potency [5] | Potency [6] | Potency [7] | Potency [8] | Potency [9] | Potency [10] | Potency [11]

CC(C)=CCC/C(C)=C/CC/C(C)=C/COC1OC(COC2OCC(OC3OCC(O)C(O)C3O)C(O)C2O)C(O)C(OC2OC(C)C(OC3OC(C)C(OC4OCC(OC5OC(C)C(O)C(O)C5O)C(O)C4O)C(O)C3O)C(O)C2O)C1O (centres undefined)
inactive: max response [1] 4.79% | outcome [2] | max response [3] 6.01% | max response [4] -0.843% | outcome [5] inactive [at 9.27 µM] | activity change, negative = cytotoxicity [6] 4.68% [at 6.55 µM] | activity change, negative = cytotoxicity [7] -7.12% [at 6.55 µM] | activity change, negative = cytotoxicity [8] -6.21% [at 6.55 µM] | activity change, negative = cytotoxicity [9] -2.03% [at 6.55 µM] | activity change, negative = cytotoxicity [10] -3.08% [at 6.55 µM] | activity change, negative = cytotoxicity [11] -0.54% [at 6.55 µM]

COc1c2c(c(C)c3c1C(=O)OC3)OC1(C)CC(O)C34OC(OC)(CC(OC(C)=O)C3(C)C1C2)OC4(C)C (centres undefined)
inactive: max response [1] -22.1% | outcome [2] | max response [3] 1.81% | max response [4] -0.676% | Potency [5] | Potency [6] | Potency [7] | Potency [8] | Potency [9] | Potency [10] | Potency [11]
